# Reference: PubChem BioAssay (NCI)
# The panel holds about 83,000 compounds, 20% with a hit somewhere; the sample as a whole holds those more often.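 A percent growth of 40 corresponds to 60% growth inhibition; 0 means no net growth; -100 means all cells died. Active threshold: below 10.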 Unmarked numbers belong to inactive results. The source made the active and inactive calls.
# How the values were obtained:
# Experiment in all cases: NCI-60 one-dose screen, 48 h (100 = growth as untreated, 0 = no growth, -100 = all killed)
# Settings in all cases: 10 µM unless noted
# [1] = tested on: SR leukemia
# [2] = tested on: RPMI-8226 leukemia
# [3] = tested on: OVCAR-8 ovarian
# [4] = tested on: OVCAR-5 ovarian
# [5] = tested on: OVCAR-4 ovarian
# [6] = tested on: SK-OV-3 ovarian
# [7] = tested on: IGROV1 ovarian
# [8] = tested on: OVCAR-3 ovarian
# [9] = tested on: NCI/ADR-RES ovarian
# [10] = tested on: T-47D breast
# [11] = tested on: MDA-MB-435 melanoma
# [12] = tested on: SW-620 colon
# [13] = tested on: MCF7 breast
# [14] = tested on: HCT-116 colon
# [15] = tested on: KM12 colon
# [16] = tested on: HS 578T breast
# [17] = tested on: BT-549 breast
# [18] = tested on: HCC-2998 colon
SMILES,growth [1],growth [2],growth [3],growth [4],growth [5],growth [6],growth [7],growth [8],growth [9],growth [10],growth [11],growth [12],growth [13],growth [14],growth [15],growth [16],growth [17],growth [18]
CCCCCCCCCCN(CCCCCCCCCC)CC(=O)c1ccc2cc(Br)c3ccccc3c2c1,-28.5% (active),-33.1% (active),86.9%,95.3%,77.4%,104%,-79.5% (active),51.2%,64.8%,72.1%,33.3%,-94.2% (active),99%,-22.8% (active),-13.9% (active),–,–,–
CC/C=C1/C(=O)C=C[C@@H]1C/C=C\CCCC(=O)O,20%,19.9%,66.5%,123%,86.9%,111%,114%,–,91.5%,71.8%,54.1%,43.5%,19.8%,35.5%,63.4%,69.1%,76.5%,95.1%
Cc1cc(NCc2cc(Nc3ccnc4cc(Cl)ccc34)ccc2F)nc(Cl)n1,12%,29.6%,35.9%,74.2%,34%,70.2%,57%,57.2%,35.7%,28%,–,57%,–,30.5%,64.7%,57.7%,54.6%,63.2%
COc1cc(-c2n/c(=C\c3c(O)[nH]c4ccc(Cl)cc34)cc3c2=Nc2ccccc2-3)cc(OC)c1OC,0.372% (active),15.5%,3.95% (active),88.6%,-41.8% (active),-14.2% (active),-18.3% (active),-57.4% (active),15.1%,32.7%,16.6%,-29.5% (active),–,–,2.53% (active),–,101%,44.6%
Cc1occc1-c1n[nH]c(=S)n1N1C(=O)CSC1=S,102%,93.8%,101%,99.6%,107%,106%,102%,–,101%,104%,99.5%,94.8%,94.4%,105%,99%,101%,–,112%
